# Test results from ChEMBL document CHEMBL3988442, “University of Dundee, Small-Polar-MMV Screening Library” (2021).
# Hit rate of the full screen: of about 69,000 compounds, about 1,000 (1.4%) showed an effect of 50% or more. Shown is part of a subset that was picked to be rich in strong results.
# Test system: Leishmania donovani
# Assay: Leishmania intramacrophage assay
# Type: functional, organism-based
# Set-up: scale not given: in the data most compounds retested in dose-response had high values
smiles,measurement,setting,value
CCC(C)NC(=O)NCc1cc2n(n1)CCCN(C1CCCCC1)C2 (stereo not given),Percent Effect,"30.3 µM, […]",50.3%
O=C(NCCc1ccc(F)cc1)C1CN(C(=O)Cn2cncn2)C1,Percent Effect,"30.3 µM, […]",19.84%
CN(C)C(=O)CC1CC2(CCN(CC3CC3)CC2)Oc2ccccc21.O=C(O)C(F)(F)F (stereo not given),Percent Effect,"30.3 µM, […]",9.368%
CCOCC1CN(C(=O)c2cscn2)Cc2cn(C)nc21.O=C(O)C(F)(F)F (stereo not given),Percent Effect,"30.3 µM, […]",-0.7565%
O=C(NCCNc1ncccn1)N1CCCC1c1ccc(F)cc1 (stereo not given),Percent Effect,"30.3 µM, […]",15.04%
CO[C@H]1CCN(C(=O)c2cc(C)on2)C[C@@H]1Cc1ccccc1,Percent Effect,"30.3 µM, […]",-10.42%
CCn1ncc(-c2cc(C(F)(F)F)nc(N3CCC(N)CC3)n2)c1C,Percent Effect,"30.3 µM, […]",100.6%
Cc1ccccc1CCC1CCCN(C(=O)Cc2cc(=O)[nH]c(N)n2)C1 (stereo not given),Percent Effect,"30.3 µM, […]",-48.51%
O=C1COc2c(cccc2C(=O)N2CCCC(n3cccn3)C2)N1 (stereo not given),Percent Effect,"30.3 µM, […]",-19.69%
O=C(NC1CC1)c1ccn(COc2c(Cl)cccc2Cl)n1,Percent Effect,"30.3 µM, […]",26.41%
CC(C)C1CN(C(=O)c2ccccc2)CCS1 (stereo not given),Percent Effect,"30.3 µM, […]",-6.451%
Cc1ccc([C@]2(O)CC[C@H]3CN(Cc4cccc(Cl)c4Cl)C[C@H]32)nc1.O=C(O)CC(O)(CC(=O)O)C(=O)O,Percent Effect,"30 µM, 30.03 µM",12.17%
Cc1ccc([C@]2(O)CC[C@H]3CN(Cc4cc(C)c(O)c(C)c4)C[C@H]32)nc1.O=C(O)CC(O)(CC(=O)O)C(=O)O,Percent Effect,"30 µM, 30.03 µM",50.06%
Cc1cc(-c2cnc(N3CCSCC3)nc2C(C)C)on1,Percent Effect,"30.3 µM, […]",-38.52%
Cn1cnc2c1CCN(CC(=O)N(Cc1ccsc1)C1CC1)C2,Percent Effect,"30.3 µM, […]",1.808%
CC1(C)CC(=O)c2cnc3nc(N4CCCCC4)nc(O)c3c2C1,Percent Effect,"30.3 µM, […]",10.62%
Cc1cccc(CS(=O)(=O)Cc2ccn(C)c(=O)c2)c1,Percent Effect,"30.3 µM, […]",18.93%
O=C(c1cc2c([nH]c1=O)CCC2)N1CCCCCC1c1ccncc1 (stereo not given),Percent Effect,"30.3 µM, […]",26.35%
CCN(CC)c1nc(Nc2cccc(C(C)O)c2)nc2ccccc12 (stereo not given),Percent Effect,"30.3 µM, […]",66.27%
CCN(CC)c1nc(Nc2cccc(C(=O)O)c2)nc2ccccc12,Percent Effect,"30.3 µM, […]",3.255%
CC(O)c1cccc(Nc2nc(NCCO)c3ccccc3n2)c1 (stereo not given),Percent Effect,"30.3 µM, […]",37.25%
CCn1ncc(S(=O)(=O)N[C@@H]2CCC[C@@H](n3ccnc3)[C@@H]2O)c1C,Percent Effect,"30.3 µM, […]",16.74%
NCCC(=O)N1CCC2(CC1)CN(C(=O)c1ccc(Cl)cc1)CCO2,Percent Effect,"30.3 µM, […]",0.3697%
Cc1ccc(C(=O)N2CCC3(CCCCC3)C2)c(=O)[nH]1,Percent Effect,"30.3 µM, […]",56.07%
COc1ccc(OC2CCN(C(=O)c3ccc(C)[nH]c3=O)CC2)cc1,Percent Effect,30 µM,26.55%
Cc1ccc(C(=O)N2CCC(Oc3ccccc3)CC2)c(=O)[nH]1,Percent Effect,30 µM,12.56%
Cc1ccc(C(=O)N2CCC3(CCCC3)CC2)c(=O)[nH]1,Percent Effect,"30.3 µM, […]",27.16%
Cc1ccc(C(=O)N2CCOC3(CCCC3)C2)c(=O)[nH]1,Percent Effect,"30.3 µM, […]",4.345%
Cc1ccc(C(=O)N2CCC(Oc3ccc(C)c(C)c3)CC2)c(=O)[nH]1,Percent Effect,30 µM,57.43%
COCCCC(=O)N1CCC(Nc2cccnn2)CC1,Percent Effect,30 µM,-18.1%
CNC(=O)[C@H]1CC[C@@H]2[C@@H](CCN2CCOCc2ccccc2)O1.O=C(O)C(F)(F)F,Percent Effect,"30.3 µM, […]",45.25%
Cc1cc(NC2CCc3nc(C(C)C)nn3C2)n2ncnc2n1 (stereo not given),Percent Effect,"30.3 µM, […]",-19.33%
CC[C@@H](C)[C@H](NC(=O)Cn1ccc2c(Cl)cccc21)C(=O)O,Percent Effect,"30.3 µM, […]",7.093%
CCc1nnc(C(C)N(C)Cc2c(C)nn(-c3ccccc3)c2C)o1 (stereo not given),Percent Effect,"30.3 µM, […]",21.58%
Cc1nnc(C(C)N(C)Cc2c(C)nn(-c3ccccc3C)c2C)o1 (stereo not given),Percent Effect,"30.3 µM, […]",60.72%
Cc1nnc(C(C)N(C)Cc2c(C)nn(-c3ccccc3)c2C)o1 (stereo not given),Percent Effect,"30.3 µM, […]",15.94%
O=C(NCC1(O)CCC1)c1cccc(-n2cccn2)c1,Percent Effect,"30.3 µM, […]",0.6562%
O=S1(=O)N=C(SCc2ccc(Cl)cc2)Nc2ccc(F)cc21,Percent Effect,"30 µM, 30.03 µM",63.48%
O=C(CSC1=NS(=O)(=O)c2cc(F)ccc2N1)Nc1ccc(Cl)cc1,Percent Effect,"30.3 µM, […]",3.738%
O=C(CSC1=NS(=O)(=O)c2cc(F)ccc2N1)c1ccc(Cl)cc1,Percent Effect,"30 µM, 30.03 µM",37.27%
CC(C)(C)c1cn(CC2CCCN(c3cnc4ccccc4n3)C2)nn1 (stereo not given),Percent Effect,"30.3 µM, […]",23.01%
NC(=O)CN1CCC2(CC1)CC(=O)c1ccc3ccccc3c1O2,Percent Effect,"30.3 µM, […]",11.62%
CCOC(=O)CN1CCC2(CC1)CC(=O)c1ccc3ccccc3c1O2,Percent Effect,"30.3 µM, […]",52.56%
CN(C)C(=O)CN1CCC2(CC1)CC(=O)c1ccc3ccccc3c1O2,Percent Effect,"30.3 µM, […]",36.93%
Cc1nc(NC(=O)C2(C)CN(C)CCO2)sc1C.Cl (stereo not given),Percent Effect,"30.3 µM, […]",1.58%
Cc1nc(Nc2nccs2)cc(C2CCCN2)n1.Cl (stereo not given),Percent Effect,"30.3 µM, […]",34.17%
Cc1nc(Nc2ncc(C)s2)cc(C2CCCN2)n1.Cl (stereo not given),Percent Effect,"30.3 µM, […]",56.27%
Cc1nc(Nc2nnc(C)s2)cc(C2CCCN2)n1.Cl (stereo not given),Percent Effect,"30.3 µM, […]",-1.301%
COc1cc(/C=C/c2ncc(C(=O)O)s2)cc(Cl)c1O,Percent Effect,"30 µM, 30.03 µM",50.87%
COc1cc(/C=C/c2ncc(C(=O)O)s2)cc(Cl)c1OC,Percent Effect,30 µM,-16.83%
CCOc1c(Cl)cc(/C=C/c2ncc(C(=O)O)s2)cc1OC,Percent Effect,30 µM,26.63%
O=C1CNc2ncnc(Nc3cccc(Cn4cccn4)c3)c2N1,Percent Effect,"30.3 µM, […]",32.36%
O=C(Nc1ccccc1OCCc1ccccn1)N1CCOCC(O)C1 (stereo not given),Percent Effect,"30.3 µM, […]",34.91%
O=C(Nc1ccccc1OCCc1ccccn1)N1CC[C@@H](O)C1,Percent Effect,"30.3 µM, […]",-41.47%
O=C(Nc1ccccc1OCCc1ccccn1)N1CCOCC1,Percent Effect,"30.3 µM, […]",51.44%
O=C(O)C(F)(F)F.O=C1CC2(CCN(CC3CCOC3)CC2)c2ccccc2N1CC1CC1 (stereo not given),Percent Effect,"30.3 µM, […]",8.748%
O=C(O)C(F)(F)F.O=C(O)C(F)(F)F.OCCN1CC2(CCN(CC3CC3)CC2)c2ccccc21,Percent Effect,"30.3 µM, […]",75.39%
CC(C)CN1C(=O)C2(CCN(Cc3cccs3)C2)c2ccccc21.O=C(O)C(F)(F)F (stereo not given),Percent Effect,"30.3 µM, […]",1.991%
CC(C)CN1C(=O)C2(CCN(Cc3ccoc3)C2)c2ccccc21.O=C(O)C(F)(F)F (stereo not given),Percent Effect,"30.3 µM, […]",-1.91%
CC(C)CN1C(=O)C2(CCN(CC3CCOCC3)C2)c2ccccc21.O=C(O)C(F)(F)F (stereo not given),Percent Effect,"30.3 µM, […]",64.12%
O=C(O)C(F)(F)F.c1cnc(N2CCC3(CC2)CN(CC2CC2)c2ccccc23)nc1,Percent Effect,"30 µM, 30.03 µM",24.73%
OC1(CN2CCCC2)COCCN(c2nccs2)C1 (stereo not given),Percent Effect,"30.3 µM, […]",-9.416%
COCC1CN(S(=O)(=O)N(C)C)Cc2cnn(CC3CCCC3)c21.O=C(O)C(F)(F)F (stereo not given),Percent Effect,"30.3 µM, […]",-10.54%
Cc1ccc(F)c(NC(=O)CCC(=O)N(C)Cc2cc(C3CC3)[nH]n2)c1,Percent Effect,"30.3 µM, […]",5.303%
COc1ccccc1CC(=O)NC(CC(=O)O)c1ccc(C)cc1 (stereo not given),Percent Effect,"30.3 µM, […]",-0.7929%
COc1ccccc1Oc1ncccc1CNC(=O)CN1CCCC1=O,Percent Effect,"30.3 µM, […]",15.35%
Cc1cc(NC(=O)NCc2cccnc2OC(C)C)no1,Percent Effect,"30.3 µM, […]",23.81%
O=C(O)C(F)(F)F.O=C(O)C(F)(F)F.c1ccc(CN2CCc3nnc(CN4CCCCC4)n3CC2)nc1,Percent Effect,"30 µM, 30.03 µM",-31.83%
CNc1cc(C)nc(N2C[C@H](NC(=O)C3CCOCC3)[C@@H](C3CC3)C2)n1,Percent Effect,"30.3 µM, […]",-19.84%
CCc1cc(N2C[C@H](C3CC3)[C@@H](N)C2)nc(N2CCOCC2)n1,Percent Effect,"30.3 µM, […]",29.17%
CNc1cc(C)nc(N2C[C@H](C3CC3)[C@@H](N)C2)n1,Percent Effect,"30.3 µM, […]",66.39%
CC(C)Oc1cc(N2C[C@H](C3CC3)[C@@H](N)C2)nc(N)n1,Percent Effect,"30.3 µM, […]",15.53%
Cc1cc(C)nc(N2CCC(OCCN3CCCCC3)C2)n1 (stereo not given),Percent Effect,"30.3 µM, […]",-14.11%
Cc1cc(N2C[C@H](C3CC3)[C@@H](N)C2)nc(N2CCCCC2)n1,Percent Effect,"30.3 µM, […]",55.81%
CNc1cc(C)nc(N2C[C@@H](C(=O)O)[C@H](C3CC3)C2)n1,Percent Effect,"30.3 µM, […]",1.34%
N[C@H]1CN(Cc2cnc(N3CCCC3)nc2)C[C@@H]1C1CC1,Percent Effect,"30.3 µM, […]",17.06%
CCc1cc(N2C[C@H](C3CC3)[C@@H](N)C2)nc(N2CCCC2)n1,Percent Effect,"30.3 µM, […]",72.46%
Nc1cc2c(nn1)CCN(C(=O)c1ccc(-c3ccco3)[nH]c1=O)C2,Percent Effect,"30.3 µM, […]",9.211%
O=c1cc(C2CCNCC2)nc(CCCc2ccccc2)[nH]1,Percent Effect,"30.3 µM, […]",27.29%
Cc1cc(NC(=O)CN2CCn3c(nnc3C(C)C)C2)n(C)n1,Percent Effect,30 µM,-15.63%
Cc1nsc(N2CCCN(C(=O)NCc3cc(C)on3)CC2)n1,Percent Effect,"30.3 µM, […]",8.411%
CN(CCNc1ncc2c(n1)CCN2c1ccccc1)S(C)(=O)=O,Percent Effect,"30.3 µM, […]",14.06%
Cc1cnn(CCC(=O)N2CCCC(c3cc(C(N)=O)[nH]n3)C2)c1 (stereo not given),Percent Effect,"30 µM, 30.03 µM",2.466%
COc1ccccc1CC(=O)N1CCC(OCc2cccnc2)CC1,Percent Effect,"30.3 µM, […]",5.945%
Cc1ccccc1SC1CCN(C(=O)C2CNCC(=O)N2)CC1 (stereo not given),Percent Effect,"30.3 µM, […]",24.39%
Cc1ccccc1SC1CCN(C(=O)[C@@H]2C[C@@H](N)CN2)CC1,Percent Effect,"30.3 µM, […]",56.56%
Cc1ccccc1SC1CCN(C(=O)CCCS(N)(=O)=O)CC1,Percent Effect,"30.3 µM, […]",28.86%
Cc1ccccc1SC1CCN(C(=O)C2CNC(=O)N2)CC1 (stereo not given),Percent Effect,"30.3 µM, […]",-12.93%
Cc1ccccc1SC1CCN(C(=O)[C@H]2[C@@H]3CNC[C@@H]32)CC1,Percent Effect,"30.3 µM, […]",68.53%
CN1C[C@@H](N)C[C@H]1C(=O)N1CCC(Cc2ccc(F)cc2)CC1,Percent Effect,"30.3 µM, […]",8.715%
Cc1nc[nH]c1C(=O)N1CC[C@@H](NC(=O)c2ccccn2)[C@H](O)C1,Percent Effect,"30.3 µM, […]",11.08%
COCC1CC2(CCN(Cc3nccn3C)CC2)CN1c1ncccn1.O=C(O)C(F)(F)F (stereo not given),Percent Effect,"30.3 µM, […]",11.88%
CC(=O)c1c(C)nn(CC(=O)N2CCCC2c2ccc(C(N)=O)s2)c1C (stereo not given),Percent Effect,"30.3 µM, […]",42.8%
Cc1n[nH]c2ncc(CNC3CCCN(c4ncccn4)C3)cc12.Cl (stereo not given),Percent Effect,"30.3 µM, […]",15.17%
Cc1cnc(N2CCn3c(CN4CCOCC4)nnc3C2)nc1.O=C(O)C(F)(F)F,Percent Effect,"30.3 µM, […]",30.81%
